# Results published in PubChem BioAssay AID1362 (SRMLSC, 2008).
# Screen size: about 190,000 compounds; about 4,000 (2.1%) were called active. Rule as the data show it: active = inhibition above about 58%; inactive = the rest, inconclusive results apart; tested in S. cerevisiae. The sample as a whole holds a higher share of actives than the screen did.
# Assay: growth inhibition of WT strain, primary screen, mitochondrial fusion inhibitor project, WT and mutant strains, chemical genetic (AID 1362)
# Settings: mitochondrial fusion phenotypic screen, at 10 µM
# [1] = WT strain, growth inhibition, stronger effect = higher value
SMILES,inhibition [1],inhibition (mutant strain inhibition) [%]
COc1ccccc1CC(=O)Nc1ccc([N+](=O)[O-])cc1OC,-6.53% (inactive),-1.24
O=C(Nc1ccc2nc3n(c(=O)c2c1)CCCCC3)c1ccccc1Cl,-2.99% (inactive),-3.04
CC(C)N1C(=S)SC(C)(C)C1n1oc(=O)n(-c2ccc(Cl)c(Cl)c2)c1=O (stereo not drawn),76.3% (active),19.9
O=C(CC(O)(C(F)(F)F)C(F)(F)F)Nc1ccc(Cl)c(Cl)c1,84.6% (inactive),85.2
Cc1ccc(Cl)cc1NC(=S)N(CCN(C)C)Cc1cccs1,3.98% (inactive),13.3
O=C(Nc1ccc2ccccc2c1)Nc1ccc2snnc2c1,88.1% (active),77.8
O=C(CCn1c(=S)[nH]c2ccccc2c1=O)NCCCN1CCCC1=O,-5% (inactive),-5.53
CC(=O)Nc1ccc(-c2csc(NC=C3C(=O)OC(C)(C)OC3=O)n2)cc1,-0.59% (inactive),17.6
COc1cccc(/C=C/C(=O)Nc2ccc3c(c2)OCCO3)c1,19.1% (inactive),5.63
O=C(Nc1ccccc1F)c1ccc(Cn2cc(Br)cn2)cc1,10.6% (inactive),-0.75
NC(=O)c1sc2nc3c(c(-c4ccccc4)c2c1N)CCC3,-6.05% (inactive),-18.6
Cc1cccc(NC(=S)Nc2ccc(Br)cc2)c1,-2.23% (inactive),-3.76
O=C(COc1ccc(Cl)cc1[N+](=O)[O-])N1CCCCC1,1.62% (inactive),-14.6
CCOC(=O)Cc1csc(NC(=O)CSc2ccc(Br)cc2)n1,31.2% (inactive),25.6
Cc1nnc(CN(C)Cc2cn[nH]c2-c2ccc(-c3ccccc3)cc2)o1,6.53% (inactive),-1.49
O=C1c2ccccc2NC(c2ccccn2)N1NS(=O)(=O)c1ccccc1 (stereo not drawn),-4.85% (inactive),-14.2
COc1ccc(Cn2c(-c3ccc(Cl)cc3)c[n+]3ccccc23)cc1,65.1% (active),49.9
COc1cc(/C=N/O)cc(Br)c1OCc1cccc(Cl)c1,91.4% (active),76.3
COc1ccccc1CSc1nc2ccccc2[nH]1,-4.85% (inactive),-2.06
CCOc1cc(/C=N/O)cc(Br)c1OC,-2.36% (inactive),-20.3
CCC1(C)Cc2c(sc3[nH]c(=S)n(Cc4ccccc4)c(=O)c23)CO1 (stereo not drawn),71% (active),-13.6
CC1CCN(C(=S)c2cccc([N+](=O)[O-])c2)CC1,7.85% (inactive),23
O=C(COC(=O)c1ccco1)NCc1ccc(Cl)cc1,2.75% (inactive),-1.13

SMILES,inhibition [1],inhibition (mutant strain inhibition) [%]
CC(=O)c1cccc(-n2nnnc2SCC(=O)NNC(=O)C2CCCCC2)c1,6.05% (inactive),12.8
CN(CCc1cn[nH]c1)C(=O)CC1C(=O)NCCN1Cc1cccc(Oc2ccccc2)c1 (stereo not drawn),0.86% (inactive),0.64
O=C(CS(=O)(=O)Cc1ccccc1)Nc1cccnc1,90.1% (active),19.3
COCCN(C(=O)C(C)C)c1nnc(-c2ccc(C(C)(C)C)cc2)s1,59% (active),10
COc1cccc(NC(=S)N(Cc2ccc(C)cc2)Cc2ccccn2)c1,4.22% (inactive),20.6
Cc1nn(C)cc1/C=N/NC(=O)c1sc2ccccc2c1Cl,-10.9% (inactive),2.17
COc1ccc(C(=O)Nc2ccc(N3CCC(C)CC3)cc2)cc1Br,-5.4% (inactive),7.51
CCN(CC)CCOC(=O)c1ccc(NC(=O)CNC(=O)c2ccccc2)cc1,19.4% (inactive),15.8
Clc1ccc(Nc2nc(-c3cccs3)cs2)nc1,78.8% (active),68.5
CCN1CCN(C(C(=O)NC2CCCC2)c2cc3c(cc2[N+](=O)[O-])OCO3)CC1 (stereo not drawn),2.26% (inactive),-2.37
Cc1n[nH]c(=O)n1-c1ccc(C(C)C)cc1,-5.29% (inactive),-2.69
CC(NC(=S)Nc1ccc(OC(F)F)cc1)c1ccc(F)cc1 (stereo not drawn),42.7% (inactive),-13.6
O=C(/C(=N\O)n1cncn1)c1ccc(Br)cc1Br,86.5% (active),-4.91
O=C(Nc1ccc(F)cc1)N1CCN(c2ccc(F)cc2)CC1,-9.94% (inactive),-0.68
CCOC(=O)C1(C)NC(c2ccco2)C2C(=O)N(c3ccccc3)C(=O)C21 (stereo not drawn),-2.53% (inactive),-16.9
COc1ccc(C(=O)CN(C(=O)c2ccc(Cl)cc2)N2C(=O)c3ccccc3C2=O)cc1,6.73% (inactive),27.8
CC1(C)CC(=O)c2cnc3nc4ccccc4n3c2C1,16.6% (inactive),-7.45
O=C(NCc1nnc(SCC(=O)N2CCCc3ccccc32)o1)c1ccccc1F,1.27% (inactive),-4.18
Cc1ccc(NCc2n[nH]c(=S)n2-c2ccccc2)cc1Cl,-7.14% (inactive),3.54
N#C/C(=C(\O)C(F)(F)F)c1nnc2n1CCCCC2,22% (inactive),13.5
Cc1ccc(-n2nc3cc(Cl)c(NC(=O)c4ccco4)cc3n2)cc1,16.1% (inactive),-7.45
CC1CC(C)(C)NC(=S)N1CCC(=O)N1CCN(Cc2ccccc2)CC1 (stereo not drawn),-6.52% (inactive),-4.03
CCC(C(=O)OCC(=O)Nc1ccccc1-c1ccccc1)c1ccccc1 (stereo not drawn),70.9% (active),-2.32

SMILES,inhibition [1],inhibition (mutant strain inhibition) [%]
COc1ccccc1CNC(=O)CNC(=O)c1cn(-c2ccccc2OC)c(=O)c2ccccc12,-8.54% (inactive),3.48
NC(=O)C[n+]1cccc(C(N)=O)c1,-12.7% (inactive),-23.1
CCCCN(CC)CCCNC(=O)c1ccc(CSc2nc3ccncc3[nH]2)cc1,7.78% (inactive),7.15
Cc1cccc(C(=O)NCC(=O)OCC(=O)N2CC3(C)CC2CC(C)(C)C3)c1 (stereo not drawn),-4.43% (inactive),5.06
Cc1ccc(N(C(=O)c2sc(C)nc2C)C(C(=O)NC(C)(C)C)c2ccncc2)cc1 (stereo not drawn),-8.21% (inactive),7.16
COc1ccc(CN2CCCC(C(=O)c3ccc(Cl)cc3)C2)cc1Cn1cncn1 (stereo not drawn),-19.6% (inactive),-4.89
Cc1cc(C)nc(Nc2cc([N+](=O)[O-])ccc2C)n1,-4.85% (inactive),9.39
CS(=O)(=O)n1nc(-c2ccco2)nc1N,-0.21% (inactive),-16.1
CC1CC(=S)Nc2ccccc2N1Cc1ccccc1 (stereo not drawn),65.9% (active),26.3
CN(C)c1ccnc2sc(C(=O)c3ccccc3)c(N)c12,38.8% (inactive),22.2
CC(=O)Nc1cccc(-c2nc3ccccc3s2)c1C,-0.41% (inactive),-5.28
CC1=NN(c2cccc(Cl)c2)C(=O)C12CC(C)=C(C)CS2 (stereo not drawn),71.2% (active),49.2
O=C(CN1CCCCCC1)NCCN1C(=O)S/C(=C\c2ccccc2Cl)C1=O,2.91% (inactive),-4.16
O=C(CCCN1C(=O)/C(=C/c2ccco2)SC1=S)Nc1ccccc1,1.95% (inactive),-17.3
Clc1ncn(CCOc2ccccc2)c1Cl,-14.3% (inactive),-12.6
COc1ccc(S(=O)(=O)N(C)CC(=O)N2CCCC2)cc1Cl,-0.67% (inactive),5.49
COc1cc(/C=N/O)cc(Br)c1OS(=O)(=O)c1ccc(C)cc1,71.3% (active),30.6
O=S(=O)(c1ccc2c(c1)OCCO2)N1CCc2ccccc21,-3.01% (inactive),-8.75
COc1cc(OC)cc(-c2nnc(N(C)C(=O)c3ccncc3)s2)c1,-11% (inactive),-7.45
COc1ccc(CN(C)C(=S)Nc2ccc(Cl)cc2Cl)cc1,22.4% (inactive),21.9
Cc1nn(-c2ccccn2)c2c1C(c1ccncc1)C1=C(CC(C)(C)CC1=O)N2 (stereo not drawn),-4.23% (inactive),-14.9
CCC1(CC)Cc2ccccc2-c2nc3ccccc3c(=O)n21,-30.3% (inactive),0.33
S=C(c1ccc(-c2ccccc2)o1)N1CCCCC1,43.1% (inactive),35.3

SMILES,inhibition [1],inhibition (mutant strain inhibition) [%]
Cc1cccc(NC(=S)Nc2ccc(Cl)c(Cl)c2)c1,83% (active),83
COc1ccc(-c2nnc(SCC(=O)c3cccs3)o2)c(OC)c1,63.6% (active),-1.8
Cc1ccc(NC(=O)CC2S/C(=N/N=C3\CCCc4ccccc43)NC2=O)cc1 (stereo not drawn),83.8% (active),33.5
O=C1OC(OC(=O)c2ccccc2Br)C(N2CCOCC2)=C1Cl (stereo not drawn),-3.78% (inactive),5.3
NS(=O)(=O)c1ccc(NC(=S)NC(=O)c2cccc(Br)c2)cc1,11% (inactive),20.3
CC(C)Oc1ccc(Cc2n[nH]c(=S)n2Cc2ccccc2)cc1Cl,66.9% (active),17.8
Cc1cccc(NC(=O)c2sc(-c3ccccc3)nc2-c2ccc([N+](=O)[O-])cc2)c1,2.52% (inactive),-6.51
FC(F)(F)c1cc(-c2ccco2)nc(N2CCOCC2)n1,7.84% (inactive),9.26
CC(CO)NCC12CC3CC(CC(C3)C1)C2 (stereo not drawn),-17.6% (inactive),-8.59
COc1ccc(NC(=O)c2nc(-n3nc(C)cc3C)ccc2Cl)cc1Cl,5.72% (inactive),-16.9
COc1cc(NC(=S)NCc2ccc(S(N)(=O)=O)cc2)cc(OC)c1,-1.93% (inactive),4.18
CCC(C)(C)NC(=O)CN(C(=O)CCC(=O)Nc1cc(C)ccn1)c1ccc2c(c1)OCCO2,3.35% (inactive),-3.2
CCn1c(SCC(=O)c2ccc3ccccc3c2)nnc1-c1cccs1,16.5% (inactive),-6.78
COc1ccc(/C=C/C(=O)N2CCCC2)cc1OC,-13.6% (inactive),-0.71
Cc1cccc(C)c1OCC(O)CN1CCCCC1 (stereo not drawn),-0.96% (inactive),0.39
Cc1cc(C)c2[nH]c(=O)c(CN(Cc3ccccc3)C(=S)NCCCN(C)C)cc2c1,-2.4% (inactive),16.4
CN(CCOc1ccc(Br)cc1)CC(=O)Nc1cccc(S(=O)(=O)NC2=NCCC2)c1,-4.79% (inactive),-2.03
CN1C2CCC1/C(=C\c1ccccc1Cl)C(=O)/C2=C\c1ccccc1Cl,60.7% (active),32.3
CCc1ccc2c(c1)C(c1ccc([N+](=O)[O-])cc1)=NNC(c1ccccc1)=N2,-6.57% (inactive),12
COCC(C)NCc1cc(Br)ccc1OC (stereo not drawn),7.52% (inactive),7.1
